# Measured values: PubChem BioAssay (NCATS)
# Where “and” joins values, the source holds several entries; their conditions need not be identical. Equal values may be shown once. Records with an inconclusive call do not appear. Calls of active or inactive are those of the source. Unless noted, calls follow the shape of the dose curve; as a rule, active = well fitted curve in the direction sought with a large enough effect; inconclusive = small, poorly fitted or top-dose-only effect, or another doubt; inactive = no such curve, though single readings can be large; an effect the other way counts as inactive or inconclusive.
# Key:
# [1] = target: Tyrosine-protein kinase Yes (Homo sapiens) (UniProt P07947); experiment: qHTS for small molecule inhibitors of Yes1 kinase: Primary Screen (AID 686947); also: nearly all actives have a fitted effect of over 60% in size; also: potency is read from the fitted curve at half-maximal effect
# Chain of Tyrosine-protein kinase Yes (Homo sapiens) (P07947 whole entry, looked up): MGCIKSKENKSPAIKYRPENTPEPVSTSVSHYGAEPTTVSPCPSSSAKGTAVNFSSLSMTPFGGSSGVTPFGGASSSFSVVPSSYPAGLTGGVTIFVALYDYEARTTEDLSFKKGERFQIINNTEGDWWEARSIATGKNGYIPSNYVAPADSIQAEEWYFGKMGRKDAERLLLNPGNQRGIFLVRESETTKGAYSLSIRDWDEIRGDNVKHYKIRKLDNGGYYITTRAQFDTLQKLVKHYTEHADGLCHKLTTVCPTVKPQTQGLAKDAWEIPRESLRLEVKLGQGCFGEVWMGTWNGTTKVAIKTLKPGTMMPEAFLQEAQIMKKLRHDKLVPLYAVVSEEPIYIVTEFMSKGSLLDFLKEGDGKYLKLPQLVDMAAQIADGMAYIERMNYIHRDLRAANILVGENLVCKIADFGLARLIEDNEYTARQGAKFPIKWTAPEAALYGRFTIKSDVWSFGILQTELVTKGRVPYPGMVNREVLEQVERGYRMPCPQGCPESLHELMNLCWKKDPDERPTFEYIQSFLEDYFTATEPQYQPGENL
# How it was run: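 ADP-Glo luminescence readout; final 4 nM Yes1, 0.1 mM ATP, 0.3 mg/mL poly(E4Y), Tris pH 7.5, MgCl2, DTT, Brij-35. 20 min compound preincubation, 60 min reaction at RT. Normalized to DMSO wells with and without enzyme.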
# [2] = qHTS for small molecule inhibitors of Yes1 kinase: Counter Assay (AID 686950);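 also: no kinase present so only ADP-Glo detection of a fixed ADP amount is tested; luminescence from ADP-Glo reporting ADP in a fixed ATP and ADP mixture; 0% = DMSO wells with ATP plus ADP and -100% = ATP-only wells without ADP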
# How it was run: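 Luminescence read-out from ADP-Glo quantifies a fixed ADP amount (0.02 mM ADP with 0.08 mM ATP) after 60 min at room temperature; signal is normalized between DMSO wells with ATP/ADP and with 0.1 mM ATP alone.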
# [3] = qHTS Assay for Identifying Gametocytocidal Compounds (AID 743244); also: potency is read from the fitted curve at half-maximal effect;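 as to max response: % is scaled to controls: 0 for no effect and ±100 for the full control effect; actives lower the fluorescent signal which means gametocytes are killed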; conditions: P. falciparum 3D7 stage III-V gametocytes, alamarBlue, 72 h; max response: stronger effect = lower value
# How it was run: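 Fluorescence at Ex 525/Em 598 nm, recorded 24 h after alamarBlue addition, reports residual metabolic activity of 3D7 gametocytes (stages III–V) following 72 h compound exposure at 37 °C, 5% CO2.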
# [4] = qHTS profiling for inhibitors of Plasmodium falciparum (3D7) proliferation (AID 743322; call rule not given here;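 also: infected erythrocytes exposed to compound for 72 h before lysis; 100% = DMSO vehicle wells and 0% = 0.29 µM artemisinin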); conditions: P. falciparum 3D7 proliferation; at 28.7 µM (top of the series)
# How it was run: (§1)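 Erythrocytes infected with P. falciparum (0.3% parasitemia, 2.5% hematocrit) incubated with compounds 72 h at 37 C, 5% CO2. Lysis with saponin/Triton buffer containing SYBR Green I, overnight at room temperature in the dark; DNA fluorescence (485/535 nm) normalised to 0.29 uM artemisinin and DMSO.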
# [5] = qHTS profiling for inhibitors of Plasmodium falciparum (DD2) proliferation (AID 743323; call rule not given here); conditions: lower = more inhibition; at 28.7 µM (top of the series)
# How it was run: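 Parasite DNA quantified by SYBR Green fluorescence (ex 485, em 535 nm) after saponin/Triton lysis and overnight dark incubation. Cultures: 0.3% parasitemia, 2.5% hematocrit, 72 h, 37 C; data scaled between DMSO and 0.29 uM artemisinin.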
# [6] = qHTS profiling for inhibitors of Plasmodium falciparum (HB3) proliferation (AID 743324); conditions: Plasmodium falciparum HB3 blood-stage proliferation; at 28.7 µM (top of the series);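 also: 100% = DMSO vehicle wells and 0% = artemisinin-treated control wells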
# How it was run: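 P. falciparum HB3 grown in erythrocytes (0.3% parasitemia, 2.5% hematocrit final) with compound for 72 h at 37 C, 5% CO2. Parasite DNA detected by SYBR Green after saponin/triton lysis overnight; normalized to 0.29 uM artemisinin and DMSO.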
# [7] = qHTS profiling of the MIPE4 collection as inhibitors of Plasmodium falciparum (3D7) proliferation (AID 743344; call rule not given here;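 also: scaled between DMSO vehicle wells and 0.29 µM artemisinin as full inhibition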); conditions: P. falciparum 3D7 in erythrocytes, SYBR Green DNA fluorescence, 72 h; at 28.5 µM (top of the series) unless noted
# How it was run: as §1
# [8] = qHTS profiling of the MIPE4 collection as inhibitors of Plasmodium falciparum (DD2) proliferation (AID 743345; call rule not given here); conditions: P. falciparum Dd2 in erythrocytes, SYBR Green DNA, 72 h; at 28.5 µM (top of the series) unless noted
# How it was run: as §1
# [9] = qHTS assay for environmental chemicals that activate the Aryl hydrocarbon Receptor (AhR) signaling pathway (AID 651777); conditions: 1A2-DRE human hepatoma cells, luciferase, 24 h; activation: stronger effect = higher value; also: % of control where 0% means no effect; nearly all actives have a fitted effect of over 15% in size
# How it was run: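 Concentration–response screening used 1,200 1A2-DRE cells per well, 24 hr compound exposure (37 C, 5% CO2), and One-Glo luminescence as the AhR-driven CYP1A2 reporter signal.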
# [10] = target: Peroxisome proliferator-activated receptor alpha (Homo sapiens) (UniProt Q07869); experiment: qHTS assay for small molecule agonists of the peroxisome proliferator-activated receptor alpha (PPARalpha) signaling pathway (AID 651778); conditions: PathHunter PPARalpha complementation, chemiluminescence, 6 h; stronger effect = higher value; also: % of control where 0% means no effect
# Chain of Peroxisome proliferator-activated receptor alpha (Homo sapiens) (Q07869 whole entry, looked up): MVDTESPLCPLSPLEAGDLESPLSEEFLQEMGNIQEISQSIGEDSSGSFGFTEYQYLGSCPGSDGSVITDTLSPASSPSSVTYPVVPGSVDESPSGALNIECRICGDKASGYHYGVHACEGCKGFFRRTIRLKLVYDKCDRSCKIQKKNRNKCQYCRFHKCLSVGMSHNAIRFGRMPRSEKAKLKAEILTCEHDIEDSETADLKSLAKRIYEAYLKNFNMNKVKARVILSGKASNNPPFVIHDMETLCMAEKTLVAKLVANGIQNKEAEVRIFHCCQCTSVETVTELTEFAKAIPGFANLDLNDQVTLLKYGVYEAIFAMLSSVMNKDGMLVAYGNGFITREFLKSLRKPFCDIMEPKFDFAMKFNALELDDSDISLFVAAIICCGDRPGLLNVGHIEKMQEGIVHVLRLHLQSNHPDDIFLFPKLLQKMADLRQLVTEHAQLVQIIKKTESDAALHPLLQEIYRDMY
# How it was run: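 Chemiluminescence from complemented enzyme reported PPARalpha activation in cells after 6 hr of compound treatment at 37 C. The detection reagent was incubated for 60 min at room temperature, and compounds were scored as agonists.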
# [11] = target: Nuclear receptor ROR-gamma (Homo sapiens) (UniProt P51449); experiment: qHTS assay for small molecule antagonists of the retinoid-related orphan receptor gamma (ROR-gamma) signaling pathway (AID 651802); also: nearly all actives have a fitted effect of over 60% in size; also: potency is read from the fitted curve at half-maximal effect
# Chain of Nuclear receptor ROR-gamma (Homo sapiens) (P51449 whole entry, looked up): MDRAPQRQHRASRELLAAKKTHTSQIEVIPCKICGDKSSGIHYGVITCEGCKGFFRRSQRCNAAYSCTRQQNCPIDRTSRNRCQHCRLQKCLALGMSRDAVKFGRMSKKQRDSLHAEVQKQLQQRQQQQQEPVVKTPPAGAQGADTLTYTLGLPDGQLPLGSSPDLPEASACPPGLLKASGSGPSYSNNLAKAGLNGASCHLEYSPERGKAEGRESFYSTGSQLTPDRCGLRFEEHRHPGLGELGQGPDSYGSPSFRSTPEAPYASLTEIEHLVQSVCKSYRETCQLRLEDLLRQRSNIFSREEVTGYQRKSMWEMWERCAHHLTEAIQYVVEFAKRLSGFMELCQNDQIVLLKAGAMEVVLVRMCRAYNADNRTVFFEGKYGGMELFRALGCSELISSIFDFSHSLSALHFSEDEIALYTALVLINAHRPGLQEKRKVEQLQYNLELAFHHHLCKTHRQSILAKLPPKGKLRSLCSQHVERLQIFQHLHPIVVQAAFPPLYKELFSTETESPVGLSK
# How it was run: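 CHO cells carrying TET-inducible ROR-gamma and an ROR response element–luciferase reporter were exposed to compound, then induced with doxycycline. After 16hr at 37C, luminescence was read; lower signal indicates antagonism.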
# [12] = qHTS assay for small molecule antagonists of the retinoid-related orphan receptor gamma (ROR-gamma) signaling pathway - cell viability counter screen (AID 720652; active = well fitted curve in the direction sought with a large enough effect in the repeat runs; an effect the other way counts as inactive or inconclusive;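 also: compound exposure lasted 16 hr before ATP read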; also: potency is read from the fitted curve at half-maximal effect)
# How it was run: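 Counter screen in CHO cells carrying TET-inducible ROR-gamma and an ROR response element-luciferase reporter; cells plated 5 hr, compound pinned, doxycycline added, then 16 hr at 37 C. Viability read as intracellular ATP by CellTiter-Glo luminescence.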
# [13] = qHTS assay for cell viability of HEK293 cells (AID 743288); conditions: ATP luminescence (CellTiter-Glo), 18 h; max response: stronger effect = lower value; also: nearly all actives have a fitted effect of over 50% in size; also: potency is read from the fitted curve at half-maximal effect; as to max response: % is scaled to controls: 0 for no effect and ±100 for the full control effect
# How it was run: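 Total intracellular ATP, measured with a luciferase-coupled reagent, indicates the number of viable HEK293 cells. Exposure to test chemicals lasts 18 h at 37 C in 1,536-well format at 2,000 cells/well.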
# [14] = qHTS assay for cell viability of the p53RE-bla HCT-116 cell line (AID 743292); also: nearly all actives have a fitted effect of over 55% in size; also: potency is read from the fitted curve at half-maximal effect
# How it was run: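 Compound-exposed HCT-116 (p53RE-bla) cells, 4,000 per well, were kept 16 h at 37 C following a 5 h preincubation. Cell number was estimated from total ATP by CellTiter-Glo luminescence read after 30 min at room temperature.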
# [15] = target: Arylsulfatase A (Homo sapiens) (UniProt P15289); experiment: qHTS screen for enhancers of Arylsulfatase A (ASA1): LOPAC Validation Assay (AID 720538); conditions: outcome: dose series up to 57.5 µM
# Chain of Arylsulfatase A (Homo sapiens) (P15289 whole entry, looked up): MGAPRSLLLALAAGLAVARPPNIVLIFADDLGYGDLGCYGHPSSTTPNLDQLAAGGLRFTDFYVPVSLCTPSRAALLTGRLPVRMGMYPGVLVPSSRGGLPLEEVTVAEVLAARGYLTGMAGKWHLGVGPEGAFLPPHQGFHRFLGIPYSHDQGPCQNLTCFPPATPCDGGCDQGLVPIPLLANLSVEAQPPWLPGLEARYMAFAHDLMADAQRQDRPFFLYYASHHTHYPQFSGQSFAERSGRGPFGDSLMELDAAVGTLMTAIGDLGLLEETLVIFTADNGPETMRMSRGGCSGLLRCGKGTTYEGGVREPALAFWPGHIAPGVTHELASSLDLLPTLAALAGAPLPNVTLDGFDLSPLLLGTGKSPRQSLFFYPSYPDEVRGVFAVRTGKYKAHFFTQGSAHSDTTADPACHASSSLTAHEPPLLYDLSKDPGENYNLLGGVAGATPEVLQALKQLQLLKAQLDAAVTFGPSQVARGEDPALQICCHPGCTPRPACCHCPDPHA
# How it was run: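 Enhancer assay in patient-derived MLD fibroblasts carrying ASA-I179S: 48 h compound exposure at 37 C, then 14 h room-temperature pNCS turnover (0.5 mM final) in lysis buffer. Read by fluorescence at 525/598 nm after NaOH stop.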
# [16] = qHTS for compounds that reverse cellular toxicity of Amyloid beta (A-beta) peptide in yeast: LOPAC Validation Assay (AID 720559);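 also: plate controls were DMSO for no effect and equimolar ferric chloride plus clioquinol rescue for full effect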
# How it was run: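 Rescue of A-beta toxicity was scored as yeast growth by 600 nm absorbance after 48 hr at 30 C with compound. Normalization used DMSO (negative) and equimolar ferric chloride plus clioquinol (positive).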
# [17] = qHTS for Activators of Parkin Expression: LOPAC Validation Assay (NLuc Reporter) (AID 720572;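 also: 0% = DMSO and 100% = positive control compound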)
# How it was run: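 Parkin promoter-driven FLuc/NLuc neuronal reporter cells; 24 h plating, 7-pt dose response, 24 h at 37 C/5% CO2; FLuc then NanoLuc reagent, 10 min each, luminescence; DMSO/positive control normalized.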
# [18] = qHTS for Activators of Parkin Expression: LOPAC Validation Assay (FLuc Reporter) (AID 720573;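 also: 0% = DMSO and 100% = positive control compounds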)
# How it was run: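 FLuc signal from Parkin-promoter coincidence reporter neuronal cells, normalized to DMSO and positive control (100%). Cells (1,500/well) pre-incubated 24 h, then exposed to LOPAC compounds in 7-point dose response for 24 h at 37 C, 5% CO2.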
# [19] = qHTS assay for small molecule agonists of the antioxidant response element (ARE) signaling pathway measured by Nrf2-dependant transcriptional activity - cell viability counter screen (AID 720653; active = well fitted curve in the direction sought with a large enough effect in the repeat runs; an effect the other way counts as inactive or inconclusive; also: potency is read from the fitted curve at half-maximal effect; as to max response: % is scaled to controls: 0 for no effect and ±100 for the full control effect); conditions: ARE-bla HepG2 viability, CellTiter-Glo ATP luminescence, 16 h; max response: stronger effect = lower value
# How it was run: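 Cytotoxicity counter screen: intracellular ATP quantified by CellTiter-Glo luminescence in the same ARE-bla HepG2 plates, after 16 h compound exposure and a 2 h beta-lactamase substrate step.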
# [20] = target: Hexokinase-4 (Homo sapiens) + Glucokinase regulatory protein (Homo sapiens) (UniProt P35557+Q14397); experiment: qHTS assay for inhibitors of recombinant human GCK-GKRP interaction: Diaphorase-coupled assay (AID 743205)
# Chain of Hexokinase-4 (Homo sapiens) + Glucokinase regulatory protein (Homo sapiens) (P35557 whole entry, looked up): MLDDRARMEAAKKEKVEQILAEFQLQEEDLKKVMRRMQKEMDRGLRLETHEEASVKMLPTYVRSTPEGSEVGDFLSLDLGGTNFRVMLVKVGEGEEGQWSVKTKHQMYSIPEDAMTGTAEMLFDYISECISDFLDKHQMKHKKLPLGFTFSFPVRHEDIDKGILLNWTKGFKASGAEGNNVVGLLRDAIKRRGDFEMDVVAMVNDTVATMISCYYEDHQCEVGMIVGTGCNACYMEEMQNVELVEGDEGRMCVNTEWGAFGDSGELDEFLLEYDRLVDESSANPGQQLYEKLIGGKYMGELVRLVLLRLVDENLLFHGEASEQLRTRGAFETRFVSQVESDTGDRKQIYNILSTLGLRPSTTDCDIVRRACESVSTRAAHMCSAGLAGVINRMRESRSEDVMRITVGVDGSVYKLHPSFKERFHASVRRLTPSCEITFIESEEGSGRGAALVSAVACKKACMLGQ
# Chain of Hexokinase-4 (Homo sapiens) + Glucokinase regulatory protein (Homo sapiens) (Q14397 whole entry, looked up): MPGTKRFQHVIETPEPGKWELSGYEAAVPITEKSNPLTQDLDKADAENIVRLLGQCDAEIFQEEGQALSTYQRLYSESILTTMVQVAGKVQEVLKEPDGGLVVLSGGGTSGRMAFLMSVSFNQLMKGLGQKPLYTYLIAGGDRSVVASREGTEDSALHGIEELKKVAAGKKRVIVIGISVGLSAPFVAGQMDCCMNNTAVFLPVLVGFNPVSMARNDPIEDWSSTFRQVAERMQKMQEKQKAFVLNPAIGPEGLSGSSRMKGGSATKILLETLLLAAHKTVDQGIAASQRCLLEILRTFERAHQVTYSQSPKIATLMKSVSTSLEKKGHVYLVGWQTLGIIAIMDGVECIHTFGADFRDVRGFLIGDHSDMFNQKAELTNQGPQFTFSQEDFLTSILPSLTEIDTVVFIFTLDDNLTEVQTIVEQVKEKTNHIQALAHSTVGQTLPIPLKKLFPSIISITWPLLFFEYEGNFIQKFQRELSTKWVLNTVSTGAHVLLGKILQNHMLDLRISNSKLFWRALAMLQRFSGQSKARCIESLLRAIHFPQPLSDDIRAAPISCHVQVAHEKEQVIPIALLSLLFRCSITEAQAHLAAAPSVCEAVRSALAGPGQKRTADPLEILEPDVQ
# How it was run: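 A kinetic fluorescence read (Ex 525/Em 590 nm, every minute for 30 minutes) tracked resorufin from a G6PDH-diaphorase coupled GCK reaction. It contained 10 nM GST-GCK, 10 nM FLAG-GKRP, 5 mM glucose, 0.4 mM ATP in Hepes pH 7.6. Normalized to with/without-enzyme DMSO controls.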
structure (smiles),measurement,setting,value
O=C(N[C@@H](c1ccccc1)[C@@H]1CCCCN1)c1cccc(C(F)(F)F)c1Cl,Potency,[1],inactive
same,outcome,[2],inactive
same,Potency,[3],18.7 µM (active)
same,remaining parasite growth % (stronger effect = lower value),[4],52.4%
same,"activity, percent of control",[5],16.6%
same,"remaining proliferation (% of control), lower = more inhibition",[6],29.7%
same,"parasite growth, % of DMSO control",[7],9.06%
same,"parasite growth remaining, % of DMSO control (lower = more inhibition)",[8],8.97%
O=C(O)c1cc(O)c2c(c1)C(=O)c1cccc(O)c1C2=O,activation,[9],1.52% (inactive)
same,max response,[10],-6.2% (inactive)
same,Potency,[11],37.6 µM (active)
same,Potency,[12],inactive
same,max response,[13],-22.9% (inactive)
same,Potency,[14],35.5 µM (active)
same,"parasite growth, % of DMSO control",[7],62.1% [at 57.5 µM]
same,"parasite growth remaining, % of DMSO control (lower = more inhibition)",[8],73.9% [at 57.5 µM]
O=C(Nc1cc(Cl)cc2c1[nH]c1cnccc12)c1cccnc1,Potency,[1],inactive
same,outcome,[2],inactive
same,max response,[3],1.52% (inactive)
same,remaining parasite growth % (stronger effect = lower value),[4],-0.264%
same,"activity, percent of control",[5],7.04%
same,"remaining proliferation (% of control), lower = more inhibition",[6],0.746%
same,"parasite growth, % of DMSO control",[7],5.73%
same,"parasite growth remaining, % of DMSO control (lower = more inhibition)",[8],15.5%
O=C1C(Cl)=C(NCCN2CCOCC2)C(=O)c2ncccc21,Potency,[1],6.88 µM (active)
same,outcome,[2],inactive
same,max response,[3],-156% (inactive)
same,remaining parasite growth % (stronger effect = lower value),[4],34.6%
same,"activity, percent of control",[5],17.3%
same,"remaining proliferation (% of control), lower = more inhibition",[6],26.6%
same,"parasite growth, % of DMSO control",[7],15.2%
same,"parasite growth remaining, % of DMSO control (lower = more inhibition)",[8],18%
CC1=C(/C=C/C(C)=C/C=C/C(C)=C/C(=O)Nc2ccc(O)cc2)C(C)(C)CCC1,activation,[9],4.06% (inactive)
same,max response,[10],8.2% (inactive)
same,Potency,[11],26.6 µM (active)
same,Potency,[1],inactive
same,outcome,[2],inactive
same,outcome,[15],inactive
same,outcome,[16],inactive
same,Potency,[17],inactive
same,Potency,[18],inactive
same,Potency,[12],26.6 µM (active)
same,Potency,[19],44.7 µM (active)
same,outcome,[20],inactive
same,max response,[3],-5.25% (inactive) and -28.8% (inactive)
same,Potency,[13],50.1 µM (active)
same,remaining parasite growth % (stronger effect = lower value),[4],14.1%
same,"activity, percent of control",[5],22.9%
same,"remaining proliferation (% of control), lower = more inhibition",[6],-0.513%
O=c1c(-c2ccc(O)cc2)coc2cc(O)ccc12,max response,[10],0.0671% (inactive) and -0.373% (inactive)
same,Potency,[11],inactive
same,outcome,[15],inactive
same,max response,[19],-5.4% (inactive) and -12% (inactive)
same,outcome,[20],inactive
same,max response,[3],16.7% (inactive)
same,max response,[13],-7.57% (inactive) and -12.8% (inactive)
same,Potency,[14],inactive
same,"parasite growth, % of DMSO control",[7],100%
same,"parasite growth remaining, % of DMSO control (lower = more inhibition)",[8],102%
